Test results as given in PubChem BioAssay (NCATS).
Values joined by “and” are separate entries in the source; they are usually repeats but may differ in a detail not shown here. Equal values may be shown once. Results filed as inconclusive are left out. Active and inactive are the calls of the source. Unless noted, calls come from the whole dose curve; as a rule, active = well fitted curve in the direction sought with a large enough effect; inconclusive = small, poorly fitted or top-dose-only effect, or another doubt; inactive = no such curve, though single readings can be large; an effect the other way counts as inactive or inconclusive.

Assays:
[1] = qHTS for Inhibitors of Plasmodium falciparum (DD2) proliferation (AID 504314);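 note: parasite DNA measured by SYBR Green fluorescence after red cell lysis; plate controls were DMSO vehicle for no effect and artemisinin wells for full effect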
Summary of the method: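 P. falciparum Dd2 is grown in erythrocytes with test compound for 72 h at 37C under 5% CO2. Growth is scored by SYBR Green I fluorescence after detergent lysis, relative to artemisinin (0.29 uM) and DMSO controls.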

[2] = qHTS for Inhibitors of Plasmodium falciparum (GB4) proliferation (AID 504315);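 note: 0% = DMSO vehicle and -100% = 0.29 µM artemisinin control; nearly all actives have a fitted effect of over 50% in size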
Summary of the method: (§1)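 Parasite growth measured as SYBR Green DNA fluorescence (ex 485, em 535 nm) after overnight lysis following 72 h culture at 37 °C, 0.3% parasitemia, 2.5% hematocrit. Values normalized against DMSO and 0.29 uM artemisinin controls, with plate-stack correction.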

[3] = qHTS for Inhibitors of Plasmodium falciparum (7G8) proliferation (AID 504316);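 note: series mostly up to about 6.7 µM; 0% = DMSO vehicle and -100% = 0.29 µM artemisinin full kill; nearly all actives have a fitted effect of over 65% in size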
Summary of the method: as §1

[4] = qHTS for Inhibitors of Plasmodium falciparum (HB3) proliferation (AID 504318);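 note: 0% = DMSO vehicle and -100% = artemisinin control; nearly all actives have a fitted effect of over 60% in size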
Summary of the method: as §1

[5] = qHTS for Inhibitors of Plasmodium falciparum (CP250) proliferation (AID 504320);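 note: plate controls were DMSO vehicle for no effect and 0.29 µM artemisinin control for full effect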
Summary of the method: as §1

[6] = biological target: Atrial natriuretic peptide receptor 1 (Homo sapiens) (UniProt P16066); test: Natriuretic polypeptide receptor (hNpr1) antagonism - Pilot CMLD screen (AID 1347052; calls by dose curve;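 note: HEK293 cells with hNpr1 stimulated by hNppA peptide at 0.1 nM; cGMP level read as GloSensor luciferase luminescence after agonist stimulation; series mostly up to about 9.2 µM; % is set by controls: 0 for no effect and ±100 for the full control effect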)
Chain of Atrial natriuretic peptide receptor 1 (Homo sapiens) (P16066 whole entry, looked up): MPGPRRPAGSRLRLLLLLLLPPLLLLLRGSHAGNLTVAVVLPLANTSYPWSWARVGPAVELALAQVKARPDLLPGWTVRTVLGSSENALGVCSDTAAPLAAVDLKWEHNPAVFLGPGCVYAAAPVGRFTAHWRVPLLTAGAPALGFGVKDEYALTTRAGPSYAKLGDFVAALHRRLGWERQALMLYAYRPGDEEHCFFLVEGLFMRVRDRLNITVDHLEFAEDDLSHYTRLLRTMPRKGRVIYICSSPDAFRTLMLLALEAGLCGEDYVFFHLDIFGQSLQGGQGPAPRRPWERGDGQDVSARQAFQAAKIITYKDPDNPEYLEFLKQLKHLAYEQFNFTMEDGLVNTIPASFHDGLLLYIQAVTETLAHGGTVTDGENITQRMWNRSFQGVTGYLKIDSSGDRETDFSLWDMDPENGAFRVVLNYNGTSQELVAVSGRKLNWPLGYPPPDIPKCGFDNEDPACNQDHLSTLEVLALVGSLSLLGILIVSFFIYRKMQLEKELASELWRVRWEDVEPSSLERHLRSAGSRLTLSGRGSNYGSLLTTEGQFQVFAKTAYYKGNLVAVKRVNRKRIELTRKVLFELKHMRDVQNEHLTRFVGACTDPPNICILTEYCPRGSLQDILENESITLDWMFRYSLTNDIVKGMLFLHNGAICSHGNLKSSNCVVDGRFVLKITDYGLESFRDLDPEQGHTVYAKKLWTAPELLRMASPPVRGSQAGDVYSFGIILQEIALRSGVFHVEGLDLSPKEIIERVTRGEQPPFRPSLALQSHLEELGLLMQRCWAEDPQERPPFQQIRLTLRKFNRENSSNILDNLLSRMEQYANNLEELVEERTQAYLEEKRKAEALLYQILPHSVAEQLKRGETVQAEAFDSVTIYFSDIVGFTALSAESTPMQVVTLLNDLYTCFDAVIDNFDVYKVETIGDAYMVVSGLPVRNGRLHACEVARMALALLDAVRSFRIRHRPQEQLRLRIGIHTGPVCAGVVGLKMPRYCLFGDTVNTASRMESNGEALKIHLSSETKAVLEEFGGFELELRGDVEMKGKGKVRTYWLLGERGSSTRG

COCCN1C(=O)NC(c2ccccc2)C(C(=O)OC)=C1C (centres undefined)
inactive: Potency [1] | Potency [2] | Potency [3] | Potency [4] | Potency [5] | Potency [6]

C=CCN1C(=O)[C@@]2(CC(C)=CC[C@@H](C)O2)c2ccccc21
inactive: Potency [1] | Potency [2] | Potency [3] | Potency [4] | Potency [5] | Potency [6]

C[C@H]1CC[C@H]2C(=O)NC[C@H](O)CN2[C@H]1c1ccc(Br)cc1
inactive: Potency [1] | Potency [2] | Potency [3] | Potency [4] | Potency [5] | Potency [6]

COc1ccc2c(c1)O[C@@H](c1ccc3c(c1)OCO3)[C@H](O)C2=O
inactive: Potency [1] | Potency [2] | Potency [3] | Potency [4] | Potency [5] | Potency [6]

Cc1noc(C)c1S(=O)(=O)N1CCc2nc(COc3ccccc3)c3c(c2C1)CO[C@@H](C)C3
inactive: Potency [1] | Potency [2] | Potency [3] | Potency [4] | Potency [5] | Potency [6]

C=CCN1c2ccccc2[C@]23C[C@@H](C(=O)OC)N(C(=O)Nc4ccc(C(F)(F)F)cc4)C2=NC(C(=O)OC)=C(C(=O)OC)[C@H]13
inactive: Potency [1] | Potency [2] | Potency [3] | Potency [4] | Potency [5] | Potency [6]

COC(=O)CC=C[C@@H](C)[C@@H](C=NOC[C@@H](C)[C@H](OCc1ccccc1)C(C)C)NS(=O)(=O)c1ccc(C)cc1
inactive: Potency [1] | Potency [2] | Potency [3] | Potency [4] | Potency [5] | Potency [6]

COC(=O)C1=C(C(=O)OC)[C@@H]2N(C)c3ccc(OC)cc3[C@@]23C[C@@H](C(=O)OC)N(C(=O)c2cccs2)C3=N1
inactive: Potency [1] | Potency [2] | Potency [3] | Potency [4] | Potency [5] | Potency [6]

CCN1C(=O)[C@@H]2[C@H]3[C@H](O)[C@H](O)CC(=NO[C@@H](C)c4cn([C@H](CO)Cc5ccccc5)nn4)[C@@H]3CC[C@H]2C1=O
inactive: Potency [1] | Potency [2] | Potency [3] | Potency [4] | Potency [5] | Potency [6]

COCC(=O)N1CCc2nc(-c3ccccc3)c3c(c2C1)CO[C@@H](C)C3
inactive: Potency [1] | Potency [2] | Potency [3] | Potency [4] | Potency [5] | Potency [6]

COC1=CC2C(=O)C(C1=O)C1c3ccccc3CC21 (centres undefined)
inactive: Potency [1] | Potency [2] | Potency [3] | Potency [4] | Potency [5] | Potency [6]

CCOC(=O)CN1C(=O)N(CC)C(C)=C(C(=O)OC)C1c1ccccc1 (centres undefined)
inactive: Potency [1] | Potency [2] | Potency [3] | Potency [4] | Potency [5] | Potency [6]

COC(=O)C[C@H]1c2ccccc2C2=C(C[C@@H](C)[C@H]3C(=O)N(c4ccccc4)C(=O)[C@@H]23)N1C(=O)OC
inactive: activity, negative = inhibition [1] 2.35% [at 1.12 µM] and 0.352% [at 1.12 µM] | Potency [2] | Potency [3] | Potency [4] | Potency [5] | Potency [6]

COc1ccc2c(c1)CO[C@H]([C@H](O)CBr)[C@H]2C=Cc1ccccc1
inactive: Potency [1] | Potency [2] | Potency [3] | Potency [4] | Potency [5] | Potency [6]
